Screening data (PubChem)
Only some compounds are listed: those with a hit (about 4.2% of all), similar ones and a draw of the others.
GAA850 FXN act: increases GAA850 frataxin promoter reporter activity | HEK293 lucGAA850 FXN promoter luciferase reporter, 24 h; percent of 10 µM SAHA response | activation, % at 6 µM | hit rate 0.56% among 360,000 | AID 540364;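 active = activation above the average of all compounds screened plus 3 SD, cutoff fixed separately per campaign, cut at about 7.5% in these data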;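 note: 0% = DMSO wells and 100% = 10 µM SAHA wells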
AHR act: human AHR activation; P35869; AHR-responsive luciferase reporter cells, luminescence; activation, % at 5 µM; hit rate 2.5% among 320,000; AID 2796; in the data active = activation above about 47%;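 note: 0% = vehicle wells and 100% = reference agonist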
Wnt bcat act: activates Wnt/beta-catenin signaling in a reporter cell assay; activator, plate reader; activation, % at 9.35 µM; hit rate 1.2% among 300,000; in the data active = activation above about 30%, passing the limit was not always enough; inconclusive = no clear call, values can overlap the other calls;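 note: 0% = neutral control wells and 100% = positive control wells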
esBAF inh: inhibitors of esBAF chromatin remodeling in mouse ES cells | Bmi1-luciferase knock-in reporter, 24 h; 100% = twice the neutral-well signal | reporter increase, % at 12.5 µM | hit rate 2% among 350,000 | AID 602393; in the data active = activation above about 40%; inconclusive = no clear call, values can overlap the other calls;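 note: 0% = median of the plate's neutral control wells and 100% = double that signal; a rise in the Bmi1 reporter signal indicates esBAF inhibition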
MITF TRPM1 HTS: activators of MITF-driven TRPM1 promoter activity in SK-MEL-5 cells. SK-MEL-5 TRPM1-promoter luciferase, 24 h; % of positive control, neutral wells = 0. activation, % at 12.5 µM. hit rate 0.75% among 300,000. AID 588334;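 active = mean activation of at least 80% with every replicate also reaching 80%; inconclusive = mean reaches 80% but some replicate falls short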;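 note: 0% = neutral control wells and 100% = parthenolide positive control wells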
Active calls of the source: *; ? = inconclusive; nt = not tested or not shown.

SMILES	GAA850 FXN act	AHR act	Wnt bcat act	esBAF inh	MITF TRPM1 HTS
c1ccc(OCc2nc(-c3ccncc3)no2)cc1	2	3	3	?	44
C[C@H](CO)N1C[C@H](C)[C@H](CN(C)C(=O)Cc2cccnc2)Oc2ncc(-c3cncnc3)cc2C1=O	nt	nt	nt	1	nt
COc1cc(Br)cc(/C=C/c2ccc3cccc(O)c3n2)c1OC	-1	43	1	9	-22
c1ccc2c(Cn3nnc4ccccc43)cccc2c1	0	-1	nt	-5	-11
COc1ccc(NC(=O)c2ccccc2NC(=O)c2ccco2)cc1	-4	63*	0	7	5
O=C(Nc1ccc(NC(=O)c2ccccc2Br)cc1)c1ccccc1	2	-6	3	42*	27
Cc1sc(NC(=O)Cc2ccc3c(c2)OCO3)nc1-c1ccc2c(c1)CCN2C(=O)c1cccc(F)c1	-1	73*	-12	nt	-34
CCNC(=S)N(Cc1ccco1)Cc1cc2cc3c(cc2[nH]c1=O)OCCO3	2	71*	nt	nt	-1
CCCC#Cc1ccc([C@@H]2[C@H](C#N)N(C(=O)C3CC3)[C@H]2CO)cc1	nt	nt	nt	-1	nt
CO[C@H](CN(C)C(=O)C1CCOCC1)[C@@H](C)CN(C(=O)Nc1ccc(F)cc1)[C@@H](C)CO	nt	nt	nt	0	nt
CCCNCc1nnc(-c2ccccc2Cl)o1	1	-2	2	nt	19
Cc1cc(C(=O)Nc2cccc3c2O[C@H](CN(C)C(=O)NC(C)C)[C@H](C)CN([C@@H](C)CO)C3=O)n(C)n1	nt	nt	nt	1	nt
C/C(=N/NC(=O)c1ccccn1)c1ccc(O)cc1	4	4	?	25	66
CC1CCCCN1C(=S)NCCc1ccccc1 (stereo not given)	1	16	37*	34	nt
CN1CCN(C(=O)C[C@H]2CC[C@H]3[C@@H](COC[C@@H](O)CN3Cc3ccc(Oc4ccccc4)cc3)O2)CC1	nt	nt	nt	5	nt
OC(c1ccccc1)c1ncc(-c2ccccc2F)[nH]1 (stereo not given)	1	nt	9	62*	nt
CC(=O)c1cccc(Nc2ncnc3ccc(Br)cc23)c1	-4	74*	1	nt	-5
O=C(Nc1ccc(Cl)cc1)c1ccc(-c2ccccn2)s1	4	-4	39*	?	nt
CSc1ccc(-c2nnn(Cc3ccc(C)cc3)n2)cc1	5	4	nt	nt	94*
COc1ccc(NC(=O)c2cc(Br)ccc2Cl)c(OC)c1	2	107*	1	nt	-18
C(=C\c1cc(/C=C/c2ccccc2)ncn1)/c1ccccc1	3	0	37*	55*	19
COc1cccc(C(=O)Nc2ccc3c(c2)OC[C@H](C)N(C(C)=O)C[C@H](C)[C@@H](OC)CN(C)C3=O)c1	nt	nt	nt	-5	nt
O=C(C[C@@H]1CC[C@@H](NC(=O)c2ccncc2)[C@H](CO)O1)Nc1ccccc1	nt	nt	nt	-3	nt
COc1ccc(C(=O)Nc2ccc3ccccc3c2)cc1OC	3	2	15	86*	nt
COCCNC(=O)C[C@@H]1CC[C@H]2[C@@H](COC[C@H](O)CN2C(=O)Nc2ccc3c(c2)OCO3)O1	nt	nt	nt	4	nt
SMILES	GAA850 FXN act	AHR act	Wnt bcat act	esBAF inh	MITF TRPM1 HTS
Oc1ccc(-c2nc3ccccn3c2NCc2ccc3c(c2)OCO3)cc1	0	71*	nt	18	17
O=C(/C=C\Nc1ccc2c(c1)OCO2)c1ccc(Cl)s1	5	21	1	52*	54
C=CCNC(=S)Nc1sc2c(c1C(N)=O)CCCC2	2	58*	7	nt	nt
Cc1cc(C)c2c(N)c(C(=O)Nc3nccs3)sc2n1	-3	71*	39*	-76	nt
Cc1ccc2nc(-c3ccc(Cl)cc3)c(Cc3ccccc3C(F)(F)F)n2c1	nt	nt	13	50*	nt
[O-]/[N+](=N\Nc1ccc(Cl)cc1)c1ccccc1	4	nt	3	52*	75
O=C(NCC1CCCO1)Nc1ccc(Cl)cc1 (stereo not given)	2	5	-1	45*	43
O=C1c2ccccc2C(O)N1c1cccnc1 (stereo not given)	1	11	-1	8	2
C[C@H](CO)N1C[C@H](C)[C@H](CN(C)Cc2ccccc2)Oc2ccc(NC(=O)c3ccncc3)cc2C1=O	nt	nt	nt	2	nt
O=C(NNc1nc2c(F)cccc2s1)C1COc2ccccc2O1 (stereo not given)	1	19	0	nt	14
COC(=O)C[C@@H]1C[C@@H]2c3cc(NC(=O)C4CCC4)ccc3O[C@@H]2[C@@H](CO)O1	nt	nt	nt	1	nt
